# Screening data deposited in PubChem by SRMLSC.
# Shown are actives, neighbours in structure and some others; about 6.3% of the full set was active somewhere.
# MK inhibit: S. pneumoniae MK inhibitors, primary screen, biochemical, PK/LDH-coupled NADH absorbance; inhibition, % at 10 µM; AID 555, 2006; purified MK, PK/LDH-coupled NADH absorbance 340 nm; actives 0.48% (n = 65,000); mevalonate kinase [Streptococcus pneumoniae D39];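 active = ranked among the strongest by inhibition in the single 10 µM screen, a fixed top-ranked set picked for dose follow-up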
# A340 absorber: compound light absorbance at 340 nm, profiling panel, artefact control, biochemical, MLSMR library, data from PS, PMK, MK assays. compound absorbance at 340 nm, fold over control. fold change at 10 µM. 65,000 tested, under 10 active. AID 708, 2007;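 active = at 10 µM dose, initial 340 nm absorbance at least 2 fold that of control wells; inactive = change under 2 fold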;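 also: initial absorbance extrapolated from kinetic A340 decline of NADH oxidation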
# Spn DPM-DC inh: S. pneumoniae DPM-DC inhibitors, primary screen, biochemical, PK/LDH-coupled NADH fluorescence. calls only at 10 µM. AID 556, 2006. purified DPM-DC. actives 0.49% (n = 65,000). diphosphomevalonate decarboxylase (Streptococcus pneumoniae D39);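 active = the 320 compounds with the highest percent inhibition in the single-dose primary screen, excluding strongly autofluorescent ones, cut at about 32% in these data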;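 also: kinetic rate of NADH fluorescence loss reporting ADP formed by the decarboxylase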
# Fluor 339 460: intrinsic fluorescence of library compounds, ex339/em460 – biochemical, MLSMR library, data from DPM-DC assay, artefact control, profiling panel; compound autofluorescence, ex339/em460 nm, NADH buffer; stronger effect = higher value; 1 = no-compound wells, NADH background; fluorescence fold increase at 10 µM; actives 5.5% (n = 65,000);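 active = at 10 µM, mean starting fluorescence two-fold or more over control wells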;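 also: signal is the first read of a kinetic run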
# NADH coupling: inhibitors of PK/LDH coupling enzymes, profiling panel, artefact control, biochemical, MLSMR library | coupled PK/LDH NADH assays, four targets | IC50, µM (doses to about 10 µM), for the others: at the highest dose inhibition | actives 0.02% (n = 65,000);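 active = single-dose screening hits from any of four coupled enzyme assays that gave an IC50 when retested across doses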;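 also: the DPM-DC format reads NADH fluorescence rather than 340 nm absorbance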
# PMK inhibit: S. pneumoniae PMK inhibitors, primary screen, biochemical, mevalonate pathway, pilot trial included. AID 539, 2006. phosphomevalonate kinase (Streptococcus pneumoniae D39). actives 0.49% (n = 65,000). purified PMK, PK/LDH-coupled NADH absorbance 340 nm. inhibition, % at 10 µM;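 active = top-ranked compounds by inhibition in the single 10 µM screen, taking a fixed number of the strongest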;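 also: 0% = full reaction with DMSO carrier and 100% = background rate without enzyme reaction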
# Starred values were filed as active, the others as inactive; i = inactive; / = not tested or not shown; + = active, no number.
SMILES,MK inhibit,A340 absorber,Spn DPM-DC inh,Fluor 339 460,NADH coupling,PMK inhibit
CCCCC(=O)Nc1cc(N(C)C)nc2ccccc12,15,1,/,3.8*,14%,12
COc1ccc(-c2nc(C#N)c(NCCc3ccccc3)o2)cc1,9,1,/,3.6*,11%,12
c1ccc2c(c1)CCCN2Cc1nnnn1C1CCCC1,2,1,i,1.1,3%,7
COc1cccc2c3c(c(C)nc12)CC(C)O3 (configuration not stated),6,1,/,3.7*,5%,3
COC(=O)c1sc2ccccc2c1C(=O)OC,1,1,i,1.2,5%,14
Cn1c(C(=O)NCCCN2CCN(c3ccc(F)cc3)CC2)cc2c(=O)n(C)c3ccccc3c21,7,0.99,i,1.1,2%,9
O=c1[nH]c2cc3c(cc2cc1C(c1nnnn1Cc1ccccc1)N1CCN2CCCC2C1)OCCO3 (configuration not stated),9,1.1,/,4.7*,5%,0
O=C(CCSc1nc(-c2ccco2)cc(C(F)(F)F)n1)N1CCN(c2ccccc2)CC1,0,1.1,i,1.1,1%,3
CC1(C)CC(=O)C(CC2=C(O)CC(C)(C)CC2=O)=C(O)C1,10,1,i,1.1,3%,8
Cc1[nH]nc2c1-c1nc3ccccc3nc1C(C)(C)C2,9,1.1,/,3.9*,10%,10
COCCCNC(=O)c1c(N)n(/N=C/c2cccs2)c2nc3ccccc3nc12,0,1.1,/,2.3*,3%,6
CCOc1ccc2[nH]c(=O)c(CN(Cc3ccco3)C(=O)c3cccc(F)c3)cc2c1,12,1,i,2.9*,15%,20
O=C(O)CCc1nn2c3ccccc3nc2n(CCN2CCCCC2)c1=O,0,1,/,4.4*,10%,20
CCN(CC)S(=O)(=O)c1ccc2c(c1)c(=O)c(C(=O)N1CCOCC1)cn2C,4,1,i,0.99,6%,12
CS(=O)(=O)N1CCCC(C(=O)NCc2cccs2)C1 (configuration not stated),0,1,i,1.1,8%,25*
CN(C)/C=C1\C(=O)c2ccc(N(C)C)nc2CC1c1ccccc1 (configuration not stated),0,1.1,i,2*,8%,8
CC1CCCCN1S(=O)(=O)c1ccc2c(c1)CCN2C(=O)C1CCC1 (configuration not stated),8,0.98,i,1.2,4%,5
CC(C)CCn1c(N)c(S(=O)(=O)c2cccs2)c2nc3ccccc3nc21,1,1,/,3*,3%,13
Cc1nn(-c2ccccc2)c2sc(C(=O)OCn3nnc4ccccc4c3=O)cc12,0,1,i,1.1,1%,3
CC(CN(C)Cc1ccccc1)OC(=O)c1ccc2c(c1)OCCO2 (configuration not stated),5,1,i,1,1%,0
COc1ccc(OC)c(CC(NC(C)=O)C(=O)NC2CCN(c3nc(C)cc(C)c3C#N)CC2)c1 (configuration not stated),12,1,i,2.8*,10%,0
Cc1ccc(C2C=C(c3ccc4c(c3)OCO4)Nc3ncnn32)cc1 (configuration not stated),0,1.1,i,3*,8%,5
CCN(CC)CCCNC(=O)c1nn(-c2ccccc2OC)c(=O)c2ccccc12,3,1,i,1.1,2%,3
COC(=O)c1cc2c(=O)n3ccccc3nc2n(Cc2cccnc2)c1=N,6,1.1,/,3.7*,4%,2
Cc1ccc(C)c(C(=O)CC2(O)C(=O)N(C)c3ccccc32)c1 (configuration not stated),1,0.98,i,1,3%,16
CC(=O)NC12CC3CC(C)(C1)CC(NC(C)=O)(C3)C2,10,1,i,1.1,3%,0
CCOc1ccc(Nc2nc(Cc3nnc(SCC(N)=O)o3)cs2)cc1,2,1,i,1,5%,28*
CC(=O)C1C(c2ccccc2OC(F)F)NC(=O)NC1(O)C(F)(F)F (configuration not stated),0,1,i,1.1,5%,16
